Reference: PubChem BioAssay (Tox21)
Results filed as inconclusive are left out. Entries that show only a call come without a potency. Active and inactive are the calls of the source. The call rests on the fitted dose curve; in most records, active means well fitted cell-killing curve with a large enough effect in the repeat runs; inconclusive means weak or mixed curves, or effect the other way; inactive means no such curve, though single readings can be large or run the other way.

Assay: qHTS assay to identify small molecule agonists of the farnesoid-X-receptor (FXR) signaling pathway - cell viability counter screen (AID 743218); further: nearly all actives have a fitted effect of over 45% in size
Conditions: FXR-bla HEK293T viability, CellTiter-Glo luminescence, 16 h; series mostly up to 62.6 µM
From the text: U.S. Tox21 Program National Center for Advancing Translational Sciences [NCATS] NIH Chemical Genomics Center [NCGC] U.S. Environmental Protection Agency [EPA] National Institutes of Environmental Health Sciences [NIEHS] National Toxicology Program [NTP] U.S. Food and Drug Administration [FDA] Tox21 Assay Overview: The farnesoid-X-receptor (FXR), a nuclear hormone receptor, is highly expressed in liver, intestine, kidney and adrenal cortex. Natural ligands of FXR are the bile acids (Cholic acid, Chenodeoxy cholic acid etc). FXR is an important regulator of diverse metabolic pathways, including the bile acid homeostasis, lipid and glucose metabolisms. FXR regulates the expression of target genes by binding either as a monomer or as a heterodimer with the retinoid X receptor (RXR). Numerous studies have reported that FXR exerts protective function during cholestasis, diabetes, liver regeneration, and cancer. To identify compounds that activate FXR signaling, GeneBLAzer FXR-UAS-bla HEK 293T cell line (Invitrogen, Carlsbad, CA) containing a beta-lactamase reporter gene under the control of a UAS response element was used to screen the Tox21 10K compound library. The cytotoxicity of the Tox21 compound library against the FXR-bla cell line was tested in parallel by measuring the cell viability using CellTiter-Glo assay in the same wells.
Tox21 Assay Protocol Summary: FXR-bla cells were dispensed at 5000 cells/5uL/well in 1536-well black wall/clear bottom plates using a Multidrop Combi (Thermo Fisher Scientific, Waltham, MA) dispenser. After the assay plates were incubated at 37 C and 5% CO2 for 5 h, 23 nL of compounds dissolved in DMSO, positive controls or DMSO only was transferred to the assay plate by a Pintool station (Kalypsys, San Diego, CA). The assay plates were incubated at 37C for 16 h. After 1 uL of LiveBLAzerTM B/G FRET substrate was added using a Bioraptr Flying Reagent Dispenser (FRD) workstation (Beckman Coulter, Indianapolis, IN), the plates were incubated at room temperature for 2 h, and fluorescence intensity was measured by an Envision plate reader (PerkinElmer, Shelton, CT). For cell viability readout that measures cytotoxicity, 4uL/well of CellTiter-Glo reagent was added into the assay plates using a Bioraptr FRD. After 30 min incubation at room temperature, the luminescence intensity in the plates was measured using a ViewLux plate reader (PerkinElmer).

Row | SMILES | Potency
1 | CC1=NN(c2ccc(S(=O)(=O)O)cc2)C(=O)C1N=Nc1ccccc1 (stereo not given) | inactive
2 | C[Si]1(C)N[Si](C)(C)N[Si](C)(C)N1 | inactive
3 | C1=CCC(c2ccccc2)CC1 (stereo not given) | inactive
4 | O=CN1CCOCC1 | inactive
5 | C=CCOC(=O)c1ccc(C(=O)OCC=C)c(C(=O)OCC=C)c1 | inactive
6 | CC(=O)Nc1ncc([N+](=O)[O-])s1 | inactive
7 | CC(=O)OCCCc1ccccc1 | inactive
8 | Cc1ccc2c(c1)c1c3n2CCNC3CCC1 (stereo not given) | inactive
9 | CCCOC(=O)CCCCC(=O)OCCC | inactive
10 | CCNC(=O)NCCCOc1cccc(CN2CCCCC2)c1 | inactive
11 | C=CCOCC(O)CCl (stereo not given) | inactive
12 | CC(=O)OCC(=O)[C@@]1(O)[C@H](OC(C)=O)C[C@H]2[C@@H]3CCC4=CC(=O)C=C[C@]4(C)[C@@]3(F)[C@@H](O)C[C@@]21C | inactive
13 | NS(=O)(=O)c1ccc(Cl)c(S(N)(=O)=O)c1 | inactive
14 | CC(=O)OC(C)c1ccccc1 (stereo not given) | inactive
15 | C=C(C)[C@@H]1CC[C@@H](C)C[C@@H]1O | inactive
16 | NS(=O)(=O)c1cc2c(cc1Cl)NC(C(Cl)Cl)NS2(=O)=O (stereo not given) | inactive
17 | COCC(=O)Nc1c(I)c(C(=O)NCC(O)CO)c(I)c(C(=O)N(C)CC(O)CO)c1I (stereo not given) | inactive
18 | CCC1Nc2cc(Cl)c(S(N)(=O)=O)cc2S(=O)(=O)N1 (stereo not given) | inactive
19 | Cc1ccccc1OCC1CO1 (stereo not given) | inactive
20 | CC(C)(C)c1ccc(C=O)cc1 | inactive

Row | SMILES | Potency
21 | CN[C@@H]1[C@@H](O)[C@@H](O[C@@H]2[C@H](O)[C@H](O[C@H]3OC(CN)=CC[C@H]3N)[C@@H](N)C[C@H]2N)OCC1(C)O (stereo not given in full) | inactive
22 | CC1=CC[C@H](CC=O)C1(C)C | inactive
23 | O=C1c2ccccc2-c2ccccc21 | inactive
24 | Nc1nc(=O)n([C@@H]2O[C@H](CO)[C@@H](O)[C@@H]2F)cc1I | inactive
25 | CCC(=O)OCCC(C)CCC=C(C)C (stereo not given) | inactive
26 | O=S1(=O)CCCC1 | inactive
27 | Nc1cc(Cl)cc(S(=O)(=O)O)c1O | inactive
28 | C=COCCOCCOC=C | inactive
29 | C[N+](C)(C)CC(O)CCl (stereo not given) | inactive
30 | CC(Cl)COP(=O)(OCC(C)Cl)OCC(C)Cl (stereo not given) | inactive
31 | CCS(=O)(=O)CCn1c([N+](=O)[O-])cnc1C | inactive
32 | CC(C)C(=O)Nc1cccc(C(F)(F)F)c1 | inactive
33 | Cc1ncc([N+](=O)[O-])n1CC(O)CCl (stereo not given) | inactive
34 | CCN1CN(CC)CN(CC)C1 | inactive
35 | CNC(=O)C(c1ccccc1)c1ccccc1 | inactive
36 | CCC1COC(=O)O1 (stereo not given) | inactive
37 | CC(C)COC(=O)CCCCC(=O)OCC(C)C | inactive
38 | COCCOCCOCCOC | inactive
39 | CCCCC(CC)COC(=O)c1ccccc1 (stereo not given) | inactive
40 | C=C[Si](C)(C)O[Si](C)(C)C=C | inactive
